# In the supplement of paper PMC8728848:
# Many of the other results were omitted from the sample, so the strongest signals are more common in it than they were.
# B1: Epa1to9 (Candida glabrata) (protein)
# chain: MGSSHHHHHHSSGLVPRGSHMTSSNDISLASKDPTTFPLGCSPDITTPKKGLSMELYSYDFRKKGSYPCWDAAYLDPNYPRTGYKSHRLLAKVDGVTGNINFYYHATKGCTPQLGHLPASYNYPKPLTMTNFTMLLYGYFRPKVTGFHTFTISADDLLFVNFGAGNAFDCCRRDSSADHFGNYQAYAIWGSKTAKDELTVHLDAGVYYPIRLFYNNRDYHGALSFTFKTESNENTVSDFSEYFFSLDDTEEGCPGLISYD
# Assays:
# Assay in all cases: glycan array binding signal (z-score within array); higher = stronger binding
# Settings in all cases: glycan notation: IUPAC condensed, linker removed
# Gal6S(b1-4)Glc = molecular target: Gal6S(b1-4)Glc
# Outline: (§1)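 The Consortium for Functional Glycomics database supplied 3228 glycan arrays, of which those lacking an available protein sequence were dropped. The binding signal, a within-array Z-score, was averaged across arrays of the same protein sequence and across linkers. Negative scores can be read as non-binding.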
# Gal6S(b1-4)Glc6S = molecular target: Gal6S(b1-4)Glc6S
# Outline: as §1
# Gal6S(b1-4)GlcNAc = molecular target: Gal6S(b1-4)GlcNAc
# Outline: as §1
# Gal6S(b1-4)GlcNAc6S = molecular target: Gal6S(b1-4)GlcNAc6S
# Outline: as §1
# GalNAc3S(b1-4)GlcNAc3S = molecular target: GalNAc3S(b1-4)GlcNAc3S
# Outline: as §1
# GalNAc4S6S(b1-4)GlcNAc = molecular target: GalNAc4S6S(b1-4)GlcNAc
# Outline: as §1
# Glc(b1-6)Glc = molecular target: Glc(b1-6)Glc
# Outline: as §1
# GlcA(b1-3)Gal = molecular target: GlcA(b1-3)Gal
# Outline: as §1
# GlcA(b1-3)GlcNAc = molecular target: GlcA(b1-3)GlcNAc
# Outline: as §1
# [1] = molecular target: GlcA3S(b1-3)Gal(b1-4)GlcNAc(b1-3)Gal(b1-4)Glc
# Outline: as §1
# [2] = molecular target: GlcNAc(b1-2)Man(a1-3)[GlcNAc(b1-4)][GlcNAc(b1-2)Man(a1-6)]Man(b1-4)GlcNAc(b1-4)[Fuc(a1-6)]GlcNAc
# Outline: as §1
# [3] = molecular target: GlcNAc(b1-2)[GlcNAc(b1-4)]Man(a1-3)[GlcNAc(b1-2)Man(a1-6)]Man(b1-4)GlcNAc(b1-4)GlcNAc
# Outline: as §1
# [4] = molecular target: GlcNAc(b1-2)[GlcNAc(b1-6)]Man(a1-6)[GlcNAc(b1-2)Man(a1-3)]Man(b1-4)GlcNAc(b1-4)GlcNAc
# Outline: as §1
# GlcNAc(b1-3)GalNAc = molecular target: GlcNAc(b1-3)GalNAc
# Outline: as §1
# Kdn(a2-3)Gal(b1-3)GalNAc = molecular target: Kdn(a2-3)Gal(b1-3)GalNAc
# Outline: as §1
# Man(a1-3)[Man(a1-6)]Man = molecular target: Man(a1-3)[Man(a1-6)]Man
# Outline: as §1
# [5] = molecular target: Man(a1-3)[Man(a1-6)]Man(b1-4)GlcNAc(b1-4)[Fuc(a1-6)]GlcNAc
# Outline: as §1
# [6] = molecular target: Neu5Ac(a2-3)Gal(b1-3)GlcNAc(b1-2)Man
# Outline: as §1
# [7] = molecular target: Neu5Ac(a2-3)Gal(b1-4)GlcNAc(b1-2)Man(a1-3)[Neu5Ac(a2-6)Gal(b1-4)GlcNAc(b1-2)Man(a1-6)]Man(b1-4)GlcNAc(b1-4)GlcNAc
# Outline: as §1
# [8] = molecular target: Neu5Ac(a2-3)Gal(b1-4)[Fuc(a1-3)]GlcNAc6S
# Outline: as §1
# [9] = molecular target: Neu5Ac(a2-6)Gal(b1-4)GlcNAc(b1-2)Man(a1-3)[Gal(b1-4)GlcNAc(b1-2)Man(a1-6)]Man(b1-4)GlcNAc(b1-4)GlcNAc
# Outline: as §1
# [10] = molecular target: Neu5Ac(a2-6)Gal(b1-4)GlcNAc(b1-3)Gal(b1-4)GlcNAc(b1-3)Gal(b1-4)GlcNAc(b1-2)Man(a1-3)[Neu5Ac(a2-6)Gal(b1-4)GlcNAc(b1-3)Gal(b1-4)GlcNAc(b1-3)Gal(b1-4)GlcNAc(b1-2)Man(a1-6)]GalNAc
# Outline: as §1
# Neu5Ac(a2-6)GalNAc = molecular target: Neu5Ac(a2-6)GalNAc
# Outline: as §1
# Neu5Ac(b2-6)GalNAc = molecular target: Neu5Ac(b2-6)GalNAc
# Outline: as §1
# [11] = molecular target: Neu5Gc(a2-8)Neu5Ac(a2-3)Gal(b1-4)GlcNAc
# Outline: as §1
binder,measurement,setting,value
B1,glycan array binding signal (z-score),Gal6S(b1-4)Glc,5.05
same,glycan array binding signal (z-score),Gal6S(b1-4)Glc6S,7.26
same,glycan array binding signal (z-score),Gal6S(b1-4)GlcNAc,4.98
same,glycan array binding signal (z-score),Gal6S(b1-4)GlcNAc6S,10.6
same,glycan array binding signal (z-score),GalNAc3S(b1-4)GlcNAc3S,-0.353
same,glycan array binding signal (z-score),GalNAc4S6S(b1-4)GlcNAc,-0.346
same,glycan array binding signal (z-score),Glc(b1-6)Glc,-0.333
same,glycan array binding signal (z-score),GlcA(b1-3)Gal,-0.315
same,glycan array binding signal (z-score),GlcA(b1-3)GlcNAc,-0.346
same,glycan array binding signal (z-score),[1],-0.35
same,glycan array binding signal (z-score),[2],-0.354
same,glycan array binding signal (z-score),[3],-0.295
same,glycan array binding signal (z-score),[4],-0.344
same,glycan array binding signal (z-score),GlcNAc(b1-3)GalNAc,-0.352
same,glycan array binding signal (z-score),Kdn(a2-3)Gal(b1-3)GalNAc,-0.38
same,glycan array binding signal (z-score),Man(a1-3)[Man(a1-6)]Man,-0.287
same,glycan array binding signal (z-score),[5],-0.339
same,glycan array binding signal (z-score),[6],-0.33
same,glycan array binding signal (z-score),[7],-0.322
same,glycan array binding signal (z-score),[8],-0.36
same,glycan array binding signal (z-score),[9],-0.246
same,glycan array binding signal (z-score),[10],-0.309
same,glycan array binding signal (z-score),Neu5Ac(a2-6)GalNAc,-0.343
same,glycan array binding signal (z-score),Neu5Ac(b2-6)GalNAc,-0.346
same,glycan array binding signal (z-score),[11],-0.338
